Hit rate of the full screen: of about 320,000 compounds, about 55 (0.02%) were called active. About 3% were inconclusive and are not listed. The list comes from a sample in which actives are over-represented; it also holds similar structures and randomly drawn compounds. A number with no mark means an inactive call. No stated cut-off is given here; in the data, active means potentiation above about 80%; inconclusive means between about 30% and that limit; inactive means weaker than that.

Chain of Transient receptor potential cation channel subfamily V member 1 (Homo sapiens) (Q8NER1 whole entry, looked up): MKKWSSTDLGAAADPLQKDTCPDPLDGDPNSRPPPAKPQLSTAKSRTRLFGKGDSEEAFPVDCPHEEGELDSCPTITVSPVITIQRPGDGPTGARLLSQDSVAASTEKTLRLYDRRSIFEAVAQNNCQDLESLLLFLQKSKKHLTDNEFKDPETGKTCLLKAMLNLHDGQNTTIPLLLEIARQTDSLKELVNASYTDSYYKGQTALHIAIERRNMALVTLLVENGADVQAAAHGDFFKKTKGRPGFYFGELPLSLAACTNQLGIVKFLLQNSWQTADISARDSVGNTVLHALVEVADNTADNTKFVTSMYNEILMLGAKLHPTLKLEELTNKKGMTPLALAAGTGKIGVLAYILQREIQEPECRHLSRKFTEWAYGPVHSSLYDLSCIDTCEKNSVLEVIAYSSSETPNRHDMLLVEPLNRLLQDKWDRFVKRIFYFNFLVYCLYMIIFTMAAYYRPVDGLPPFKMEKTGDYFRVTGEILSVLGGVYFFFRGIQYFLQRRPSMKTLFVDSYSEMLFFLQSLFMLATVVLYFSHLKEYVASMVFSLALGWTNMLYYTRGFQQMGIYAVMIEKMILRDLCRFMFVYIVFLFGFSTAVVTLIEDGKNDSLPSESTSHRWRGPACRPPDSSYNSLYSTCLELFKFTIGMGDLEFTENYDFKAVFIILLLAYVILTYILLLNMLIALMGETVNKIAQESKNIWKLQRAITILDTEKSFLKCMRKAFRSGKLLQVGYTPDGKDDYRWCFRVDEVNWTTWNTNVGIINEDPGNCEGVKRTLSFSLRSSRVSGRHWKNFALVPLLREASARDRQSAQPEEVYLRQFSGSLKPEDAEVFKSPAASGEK

For the test, the target named is Transient receptor potential cation channel subfamily V member 1 (Homo sapiens) (UniProt Q8NER1). The experiment in a line: HTS Assay for Compounds that Act as Potentiators of the Vanilloid Receptor 1. Further: 0% is about no effect. Conditions: TRPV1-expressing cells, Fluo-8 calcium influx, capsaicin EC20 potentiation; at 8.33 µM; stronger effect = higher value. From the text:
The transient receptor potential ion channel, family V, number 1, (TRPV1) is one of the most important molecular transducers of painful stimuli and a potential target for analgesic drug development. Although recent clinical trials with orthosteric antagonists have not produced a successful drug because of a hyperthermia side effect and their tendency to block thermal noxious pain, this ion channel is undeniably well placed in the pain pathway, and the idea of blocking pain signals before they enter the CNS is an excellent concept and of proven efficacy when TRPV1 agonists are used. We propose a new approach involving allosteric modulation to impose an activity-dependent constraint within the context of inflammation and tissue damage that would alter the responsiveness of the channel in a way that an orthosteric vanilloid antagonist cannot achieve. We believe that the allosteric modulator approach has not been explored for this target. The main goal of this proposal is to identify additional, new, potent allosteric modulators of TRPV1 that can be used to investigate TRPV1 function. Our recent report provides evidence of proof of concept, but the compounds are just at the edge of utility in terms of potency. […] The question of whether they can be used as analgesic agents is complex, but if suitable compounds are identified then testing for analgesic properties will be conducted. NIH Chemical Genomics Center [NCGC] NIH Molecular Libraries Probe Centers Network [MLPCN] MLPCN Grant: MH089480-1A1 Assay Submitter (PI): Michael Iadarola, National Institute of Dental and Cranofacial Research
Upon TRPV1 activation in TRPV1 cells, the channel opens and extracellular cations flow through the channel into the cytosol. A calcium binding dye (Fluo-8) becomes fluorescent when bound to calcium. This dye is pre-loaded into cells and is used as a marker for calcium influx. The amount of accumulated calcium is precisely quantified using the FDSS kinetic reader and the calcium dye. For the HTS assay, freshly prepared cells are plated at a density of 2000/well in 3 ul medium in 1536-well plates and cultured overnight at 35.5C. Cells will be loaded with 1 ul of the homogeneous calcium dye (ABD Bioquest) at room temperature for 40 to 90 minutes. Plates will be loaded into the FDSS kinetic reader and a 1 sec / cycle for 10 second baseline signal will be measured. Compound library will then be added with a pintool at 23 nl and measured kinetically for 3 minutes. This portion of the read is considered the agonist portion of the screen. Following the 3 minutes of incubation, an on board pipettor will deliver 1 ul of capsaicin for a final concentration equal to the EC20. Signal will be measured kinetically for an additional 2 minutes. This portion of the read is considered the allosteric enhancer portion of the screen. The FDSS reader has a standard filter set capable of measuring calcium bound Fluo-8 (ex=480 and em=520 nm).
Turning to `CC(C)Nc1ncnc2c1nnn2Cc1ccccc1`, the potentiation is -2.19%.
As to `O=C(O[C@@H]1[C@H](Cc2ccccc2)NS(=O)(=O)[C@H]2C[C@@H]3C=C[C@]12O3)c1ccccc1Br`, the potentiation is 3.92%.
As to `Cc1ccn2c(=O)nc(SCC(=O)NCc3ccc4c(c3)OCO4)nc2c1`, the potentiation was -6.94%.
Consider `COc1ccc(CCNC(=O)COc2ccc3c(c2)OCO3)cc1`, for which the potentiation was 18.8%.
In the case of `N#Cc1ccc(C(=O)OCC(=O)NC(=O)NC2CCCCC2)cc1`, the potentiation was 22.1%.
`CCOc1ncccc1C(=O)OCC(=O)Nc1cccc(S(=O)(=O)N2CCCCCC2)c1`: the potentiation is -26.2%.
As to `CCCCN1C(=O)C(=O)N(CC(=O)Nc2cccc(C(C)=O)c2)C1=O`, the potentiation was 6.11%.
Turning to `COc1ccc2c(C)cc(SCC(=O)NCC3CCCO3)nc2c1` (configuration not stated), the potentiation is -8.57%.
Take `COc1ccccc1C(=O)Nc1ccc(OCC(=O)N2CCCCC2)cc1`: the potentiation is -9.6%.
Consider `O=C(OCC(=O)N1CCc2ccccc21)c1ccc([N+](=O)[O-])cc1`, for which the potentiation was -20.6%.
With `O=C(NCCc1ccc(F)cc1)c1ccc2nccnc2c1`, the potentiation is -3.52%.
In the case of `O=C(COc1ccccc1Cl)N1N=C(c2cccs2)CC1c1ccco1` (configuration not stated) it was -9.15%; in that of `CC(=O)NCC(=O)N(Cc1ccco1)C1(C(=O)NC2CCCC2)CCCCC1`, 85.2% (active); in that of `CC1CCN(C(=O)COC(=O)c2cc(=O)[nH]c3ccccc23)CC1`, -1.92%.
For `COC(=O)c1cc(Oc2ccc(S(=O)(=O)N3CCOCC3)cc2[N+](=O)[O-])cc(C(=O)OC)c1`, the potentiation is 10.8%.
As for `COC(=O)C(C)NC(=O)COc1ccc2ccccc2c1` (configuration not stated), the potentiation was 3.51%.
Take `O=S(=O)(c1cccs1)N1CCN(CCOc2ccccc2)CC1`: the potentiation is -11.9%.
The result for `CC(C)C(C)NC(=O)COc1ncnc2ccccc12` (configuration not stated) reads 5.13%.
Regarding `NC(=O)C1CCN(C(=O)c2ccc(F)c(S(=O)(=O)N3CCOCC3)c2)CC1`, the potentiation is -7.69%.
For the compound `Cc1ccc(NC(=S)N(CCN2CCCCC2)Cc2ccco2)cc1C`, the potentiation is 2.55%.
`O=C(COC(=O)c1ccccc1)c1ccc2c(c1)OCCO2`: the potentiation is 3.76%.
Regarding `Cc1ccc(OCCC(=O)Nc2ccc(S(=O)(=O)Nc3nccs3)cc2)cc1`, the potentiation is 17.5%.
`O=C(Nc1ccccc1F)c1ccc(S(=O)(=O)N2CCCCCC2)cc1`: the potentiation was -21.7%.
`CCOC(=O)c1sc(=NC(=O)/C=C/c2cccs2)n(C)c1C`: the potentiation was -3.16%.
With `CC(Sc1nnc(C2CC2)n1C1CC1)C(=O)Nc1ccc(C(N)=O)cc1` (configuration not stated), the potentiation is -2.73%.
For the compound `Cc1cccc(NS(=O)(=O)c2ccc(C)c(C(=O)NCC(c3ccccc3)N(C)C)c2)c1` (configuration not stated), the potentiation is 1.06%.
With `Cc1ccc(C(=O)Nc2ccn(C)n2)cc1`, the potentiation was 6.57%.
In the case of `Cc1noc(C)c1COc1ccc(C(=O)NCCOc2ccccc2)cc1` it was -13.4%; in that of `COCCn1c(C)cc(C(=O)CSc2nnc(C3CC3)n2C2CC2)c1C`, -2.92%.
Turning to `COc1cccc(C(=O)n2ccc(-c3cccs3)n2)c1`, the potentiation was -6.21%.
In the case of `Cc1ccc(OCC(=O)N2CCN(S(=O)(=O)c3ccc(Cl)s3)CC2)cc1C`, the potentiation is -16.7%.
Consider `CCN(CC(=O)NCc1cccs1)C(=O)/C=C/c1ccc(C)cc1`, for which the potentiation was -0.0424%.
Take `CN(C)CCN=c1cc(-c2ccccc2)oc2ccc(Cl)cc12`: the potentiation is -6.88%.
Take `CCN(c1ccccc1)S(=O)(=O)c1ccc(OCC(=O)N2CCCC2)cc1`: the potentiation is -12.3%.
In the case of `O=C(COC(=O)c1cccc(Cl)c1)NC1CCCCCCC1` it was -13.9%; in that of `Cc1ccsc1C(=O)NCCc1ccco1`, -5.45%; in that of `COC(=O)c1ccc(-c2c(-c3ccccc3)ncc3cc(OC)c(OC)cc23)cc1`, -0.0919%.
As for `COc1ccc(-c2nc3c(c(SCC(=O)Nc4ccc(C(=O)O)cc4)n2)Cc2ccccc2O3)cc1`, the potentiation is 15.9%.
Regarding `Cc1cc(NC(=O)COc2ccccc2C#N)no1`, the potentiation was 13.6%.
`CC(C)n1ncc2c(C(=O)Nc3ccc(CC#N)cc3)cc(C3CC3)nc21`: the potentiation is -24.2%.
In the case of `O=S(=O)(Nc1cccc2cccnc12)c1cccc2cccnc12` it was 16.1%; in that of `CC1CC1C(=O)OCC(=O)Nc1cccc(F)c1` (configuration not stated), -20.7%; in that of `O=C(c1cc2ccccc2o1)N1CCN(S(=O)(=O)c2ccc(Cl)s2)CC1`, -15.9%.
Consider `Cc1cc(C(=O)COc2ccc(Br)cc2F)c(C)n1C1CC1`, for which the potentiation is -6.81%.
The result for `Cc1ccc(S(=O)(=O)Nc2nc(CN3CCOCC3)nc3sc(C)c(C)c23)cc1` reads 21.7%; that for `COc1cccc(NC(=O)COC(=O)/C=C/c2ccco2)c1`, 11%; that for `Nc1cc(N)nc(SCC(=O)Nc2cccc(S(=O)(=O)N3CCCCC3)c2)n1`, 0.644%.
In the case of `O=S(=O)(NCc1ccccc1Br)c1ccccc1Br`, the potentiation is 5.51%.
The result for `CC1CCc2sc(C(=O)NCC(c3ccco3)N3CCCCC3)cc2C1` (configuration not stated) reads -4.62%; that for `Cc1ccc(/C=C/C(=O)OCC(=O)Nc2cccnc2Cl)cc1`, -11.8%; that for `O=C(c1ccc(=O)[nH]c1)N(Cc1ccco1)C1(C(=O)NC2CCCCC2)CCCCC1`, 6.34%.
For the compound `CCOc1cccc2cc(C(=O)OCC(=O)Nc3c(C)cccc3CC)c(=O)oc12`, the potentiation is -5.16%.
With `O=C(COC(=O)CNC(=O)C1CCCCC1)Nc1cccc(F)c1`, the potentiation was -7.91%.
In the case of `CC1CC(=O)Nc2ccccc2N1C(=O)COc1ccc2cc(Br)ccc2c1` (configuration not stated), the potentiation was -0.32%.
Turning to `Cc1cc(C(=O)COc2ccccc2Cl)c(C)n1C1CC1`, the potentiation is -5.33%.
With `Cc1ccc(C(=O)NNC(=O)c2ccc3c(c2)OCCO3)cc1`, the potentiation is 9.22%.
Turning to `O=C(OCC(=O)N1CCc2ccccc21)C1CCCN1S(=O)(=O)c1ccc(Cl)cc1` (configuration not stated), the potentiation was -3.33%.
Consider `CN(CC(=O)NC1CCN(Cc2ccccc2)CC1)S(=O)(=O)c1ccc(Cl)s1`, for which the potentiation was 6.87%.
`Cc1cccc(Nc2nnc(SCC(=O)c3c(N)n(C4CC4)c(=O)[nH]c3=O)s2)c1C`: the potentiation was 22.3%.
On to `COC(=O)c1sc2[nH]c(=S)n(N)c(=O)c2c1C`, for which the potentiation is -11.7%.
Turning to `COc1ccccc1N1CCN(CC(=O)Nc2ccnn2C2CCCC2)CC1`, the potentiation is 4.7%.
As for `COc1ccccc1NC(=O)COC(=O)COc1ccccc1F`, the potentiation was 3.99%.
The result for `COc1ccccc1S(=O)(=O)NCc1ccc(C(=O)N(C)Cc2ccc(F)cc2)cc1` reads -20.6%; that for `CN(CCOc1ccccc1)C(=O)c1cc(-c2ccco2)nc2ccccc12`, 1.05%; that for `CCCCn1nc(C(=O)Nc2cccc(C(=O)NC3CC3)c2)c2ccccc2c1=O`, -5.5%.
Consider `COc1ccccc1C(=O)Nc1ccc(C)c(S(=O)(=O)N2CCCCC2)c1`, for which the potentiation is -33.7%.
The result for `CCN(CC(=O)Nc1c(F)cccc1F)C(=O)c1cnc(C)cn1` reads -6.22%; that for `O=C(OCC(=O)N1CCOCC1)c1ccc2ccccc2c1`, 17.8%.
As to `CN1CCN(C2=NCCO2)CC1`, the potentiation was -4.44%.
As to `COCC(C)NC(=O)COc1nncc2ccccc12` (configuration not stated), the potentiation is 80.9% (active).
The result for `CCN(CC(=O)Nc1c(F)cccc1F)C(=O)c1ccc(-c2ccc(C(C)=O)cc2)o1` reads -3.51%; that for `CC(=O)N(CC1CCCO1)C1(C(=O)NC2CCCC2)CCCCC1` (configuration not stated), -6.84%; that for `O=C(Nc1cccc2cccnc12)C(F)(F)F`, 13.4%.
Regarding `Cc1ccc(NC(=O)C(c2ccccc2)N2CCN(C(=O)c3ccco3)CC2)cc1` (configuration not stated), the potentiation is 4.79%.
Take `Cn1c(N)c(C(=O)COC(=O)/C=C/c2cccc(C(F)(F)F)c2)c(=O)n(C)c1=O`: the potentiation is -32.4%.
In the case of `COc1ccccc1CNC(=O)COC(=O)c1sc(C)nc1C`, the potentiation was 1.52%.
On to `O=S(=O)(Nc1ccc2nc(N3CCOCC3)sc2c1)c1ccccc1`, for which the potentiation is 15.8%.
On to `Cc1ccc(NC(=S)N(CCCN2CCC(C)CC2)Cc2ccco2)cc1`, for which the potentiation was 8.22%.
As for `CCc1cc(C(=O)Nc2nnc(C3CC3)s2)sc1C`, the potentiation is -13.7%.
As for `Cc1c(C(=O)NNC(=O)c2ccncc2)oc2ccccc12`, the potentiation is -17.2%.
The result for `O=C(CN1C(=O)NC2(CCCCC2)C1=O)N1CCN(C(=O)c2cccs2)CC1` reads 25.7%; that for `O=C(Nc1ccccc1N1CCOCC1)c1ccncc1`, 17.2%.
In the case of `CC(C)Oc1ccc(C(=O)NCC(=O)Nc2ccc3c(c2)CCC3)cc1`, the potentiation is -17.6%.
In the case of `COc1ccc(C)cc1NC(=O)CN1c2cccc3cccc(c23)S1(=O)=O`, the potentiation is -17.5%.
On to `COc1cccc(-n2c(SCC(=O)NC3CCS(=O)(=O)C3)nc3ccccc3c2=O)c1` (configuration not stated), for which the potentiation is 7.53%.
In the case of `COc1ccc(-c2sc3ccc(OC)cc3c2C#Cc2ccccn2)cc1`, the potentiation is -1.97%.
With `COc1ccc(C(C)(C)C)cc1NC(=O)CCN1C(=O)C2CCCCC2C1=O` (configuration not stated), the potentiation was -20%.
In the case of `COc1ccc(CN2CCN(C(=O)c3cc(C4CC4)nn3-c3ccccc3)CC2)cc1F` it was 1.31%.
Take `O=C(Nc1ccc2c(c1)OCO2)C1CC1(Cl)Cl` (configuration not stated): the potentiation was -2.21%.
As to `CC1(C)O[C@@H]2[C@H](O1)[C@@H](COS(=O)(=O)O)O[C@H]2n1cnc2c(=O)[nH]cnc21`, the potentiation is 8.79%.
For the compound `Cc1ccc(-c2ccc(/C=C(\C#N)C(N)=S)o2)c([N+](=O)[O-])c1`, the potentiation is -9.36%.
The result for `O=S(=O)(Nc1cc(Cl)ccc1N1CCOCC1)c1ccccc1Cl` reads 28.9%.

(Values after PubChem BioAssay AID540277 (National Center for Advancing Translational Sciences (NCATS), 2011).)
